# BCR signal inh = inhibitors of chronic active B-cell receptor signaling; ABC-DLBCL IkBa-CBG/CBR reporter, luminescence ratio, 4 h; Potency, µM (doses to about 46.1 µM), without a hit: top-dose activity change, negative = inhibition, actives largely listed as inhibitors; 340,000 compounds, 0.05% hits; AID 493014; active = well fitted inhibition curve with a large enough effect in the signal ratio, with a control signal flat, not every such curve was filed as active; inconclusive = small, poorly fitted or top-dose-only effect, or effect the other way, or a change in a side signal; the % refers to the signal ratio;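 note: potency is the fitted concentration of half-maximal effect; plate controls were basal doxycycline-induced cells for no effect and cells given 10 µM MG132 for full effect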
#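 TMD8 ABC-DLBCL cells carrying doxycycline-inducible green luciferase fused to IkappaBalpha plus unfused red luciferase were exposed to compounds (up to 46 uM) for 4 hrs at 37C. Activity came from the overlap-corrected green/red luminescence ratio.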
# IL-1B inflam inh = inflammasome signaling inhibition, IL-1 beta readout. THP-1 LPS/ATP IL-1B secretion, AlphaLISA, 16 h; stronger effect = lower value. 360,000 compounds, 4.7% hits. AID 743279. activity change, % at 57.5 µM; in the data active = activity change below about -50%; inconclusive = mostly about -30% to -49%; note: % is set by controls: 0 for no effect and ±100 for the full control effect
#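 Secreted IL-1B measured by AlphaLISA bead assay after 16 h compound exposure of THP-1 cells; compounds (final up to 57.5 uM) added 1 h before LPS (250 ng/mL) and ATP (1.25 mM) stimulation; lower signal means less secretion.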
# MCF10A rereplic = induces DNA re-replication in MCF 10a normal breast cells. MCF 10A DNA re-replication, Hoechst nuclear intensity, 48 h. Potency, µM (titrated, usually from 46.1 µM), without a hit: top-dose activity, positive = re-replication, most hits filed as activators. 350,000 compounds, 2.9% hits. AID 624296; note: potency is the fitted concentration of half-maximal effect; % of control where 0% means no effect; nearly all actives have a fitted effect of over 50% in size
# DT40 TDP1 CPT = growth inhibition of DT40 Tdp1-/-;hTDP1 cells with camptothecin (screen for TDP1 inhibitors); chicken DT40 Tdp1-/-;hTDP1 cells + 20 nM CPT, ATP luminescence, 48 h; Potency, µM (doses to about 46.2 µM), for inactives: at the highest dose activity change, negative = growth inhibition, actives largely listed as inhibitors; 420,000 compounds, 12% hits; note: potency is the fitted concentration of half-maximal effect; % is set by controls: 0 for no effect and ±100 for the full control effect; nearly all actives have a fitted effect of over 55% in size
#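 Cell growth measured by CellTiter-Glo luminescence after a minimum 48 h, 37 C compound exposure with 20 nM CPT in Tdp1-knockout DT40 cells stably expressing hTDP1, seeded 400/well; qHTS titration format.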
# TDP1 cell noCPT = qHTS for Inhibitors of human tyrosyl-DNA phosphodiesterase 1 (TDP1): qHTS in cells in absence of CPT; DT40 Tdp1-/- hTDP1 cells, no CPT, ATP luminescence, 48 h; Potency, µM (top dose mostly 46.2 µM), for inactives: at the highest dose activity change, negative = growth inhibition, hits mostly inhibitors; 420,000 compounds, 15% hits; note: potency is the fitted concentration of half-maximal effect; % is set by controls: 0 for no effect and ±100 for the full control effect; nearly all actives have a fitted effect of over 55% in size
#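 Chicken DT40 Tdp1-/- cells complemented with human TDP1, screened without camptothecin (DMSO vehicle only), 400 cells/well. Compounds pin-transferred, cells incubated at 37 °C for at least 48 hr. Growth read as ATP-dependent luminescence (CellTiter-Glo, 30 min at RT).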
# SW480 rerep = inducers of DNA re-replication in SW480 colon cancer cells. 340,000 compounds, 1.8% hits. Potency, µM (series often up to 46.1 µM), for inactives: top-dose re-replication activation, most hits filed as activators. SW480 DNA re-replication, Hoechst DNA content imaging, 48 h; note: potency is the fitted concentration of half-maximal effect; % of control where 0% means no effect; nearly all actives have a fitted effect of over 55% in size
#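 First, 250 cells per well were seeded. Next, compound or vehicle (23 nL) was pinned in, plates sat 48 hr at 37 C. Finally Hoechst was added for 40 min before fluorescence scanning.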
# An asterisk follows results filed as active; ? = inconclusive; / = no result shown; [ ] = remark or other dose. Hits are enriched below; roughly 19% of the tested compounds scored in any of these assays. Unless noted, calls come from the whole dose curve; as a rule, active = well fitted curve in the direction sought with a large enough effect; inconclusive = small, poorly fitted or top-dose-only effect, or another doubt; inactive = no such curve, though single readings can be large; an effect the other way counts as inactive or inconclusive.
SMILES,BCR signal inh,IL-1B inflam inh,MCF10A rereplic,DT40 TDP1 CPT,TDP1 cell noCPT,SW480 rerep
O=C1c2ccccc2S(=O)(=O)N1CCS(=O)(=O)c1ccc(F)cc1,?,-76*,14%,15%,-8%,16%
CCCn1c(=O)c2sccc2n2c(CCCC(=O)N3CCN(c4cccc(Cl)c4)CC3)nnc12,/,/,/,?,12µM*,/
Cc1nc2c(-c3ccc(Cl)cc3)cnn2c2c1CCC2,9%,49,21µM*,1%,-2%,2%
O=C(Nc1ccc(Br)cn1)c1ccc(Cl)s1,?,-5,?,?,18µM*,?
CCN1CCN(Cc2ccc(NC(=O)c3ccc(C)c(NC(=O)c4ccc5n[nH]nc5c4)c3)cc2C(F)(F)F)CC1,?,-7,14%,-1%,-1%,6%
Cc1ccc(NC(=O)Cn2ccn(-c3ccccc3)c(=O)c2=O)cc1,/,/,/,-4%,0%,/
COCC(C)N1C(=O)Cc2c1nc(N)c1c(N)nc(N3CCN(c4ccccc4F)CC3)c(C#N)c21 (centres undefined),6%,?,12µM*,?,26µM*,?
COc1ccc(N2CCN(C(=O)c3ccc4c(=O)n(CCc5ccc(OC)c(OC)c5)c(=O)[nH]c4c3)CC2)cc1,7%,12,10%,15µM*,16µM*,2%
O=C1/C(=C/c2ccc([N+](=O)[O-])cc2)CCc2ccccc21,-13%,/,/,/,/,/
Cc1ccc(NCc2nc3ccccc3n2C)cc1C,6%,15,-11%,-1%,-12%,-41%
CCOc1ccccc1CNC(=O)Cn1nc(N2CCN(c3ccccc3)CC2)ccc1=O,/,/,/,21µM*,21µM*,/
Cn1c(=O)c([N+](=O)[O-])c(NCCc2ccccc2)c2ccccc21,?,-10,10%,?,16µM*,-5%
Fc1ccc(-n2ncc3c(N4CCCCCC4)ncnc32)cc1,21%,/,/,12µM*,?,/
CCOc1ccccc1CNC(=O)C1CCN(c2nc3ccccc3o2)CC1,1%,?,2%,18µM*,?,-5%
COc1ccc(-c2csc(C(C#N)=C(O)CSc3nccn3C)n2)cc1OC,/,2,-34%,8%,?,-2%
COc1ccccc1CNc1ncnc2onc(-c3ccc(Cl)cc3)c12,/,/,/,?,21µM*,/
CC(C)(C)c1ccc(C(=O)N2CCC(c3nc4ccccc4o3)CC2)cc1,/,/,/,21µM*,15µM*,/
Cc1ccc(S(=O)(=O)c2nc(-c3ccccc3)oc2N2CCN(c3ccccc3)CC2)cc1,/,/,/,16µM*,21µM*,/
Cc1ccnc(NC(=O)c2ccc(Cl)c(NC(=O)c3ccccc3C)c2)c1,-5%,12,-3%,?,?,5%
CCN(CC)CCN(C(=O)c1ccco1)c1nc2c(C)c(C)ccc2s1,/,/,/,23µM*,21µM*,/
COC(=O)c1c(C)[nH]c(C(=O)COC(=O)Cn2cc(C(F)(F)F)ccc2=O)c1C,15%,16,-3%,?,-21%,1%
Cc1cccc(C(=O)N=c2sccn2C)c1[N+](=O)[O-],-13%,-10,0%,?,-27%,?
COc1ccc(C(=O)c2cc([N+](=O)[O-])ccc2N2CCOCC2)cc1,?,2,?,0.026µM*,0.033µM*,0.37µM*
COc1ccc(C(=O)C2CCN(C(=O)Nc3ccc(C)cc3)CC2)cc1,1%,-7,16%,1%,?,-5%
O=C1CCCC(=O)C1CS(=O)(=O)c1ccccc1,-9%,-9,5%,-9%,8%,8%
SMILES,BCR signal inh,IL-1B inflam inh,MCF10A rereplic,DT40 TDP1 CPT,TDP1 cell noCPT,SW480 rerep
COc1cc2cnc(-c3ccccc3)c(C(=O)c3ccc(F)cc3)c2cc1OC,?,-9,24%,18µM*,23µM*,-5%
Cc1ccc(NC(=O)CSc2nc3ccccc3c(=O)n2CCCC(=O)N2CCCC2)cc1,2%,-7,6%,18µM*,21µM*,?
COc1cc(OC)cc(C(=O)NC(=S)Nc2nc(-c3cc4ccccc4o3)cs2)c1,?,22,0%,-8%,13%,-24%
COc1ccc(OCC(=O)Nc2ccc3c(c2)nc(CCN2CCN(c4ccccn4)CC2)n3C)cc1,/,56,/,18µM*,?,/
COc1ccc(-c2[nH]c(-c3cccc(OC)c3)nc2SCC(=O)Nc2ccc3c(c2)OCO3)cc1,/,/,/,16µM*,?,/
Nc1ncnc2c1ncn2[C@@H]1O[C@H](C(=O)Nc2ccc(Oc3ccccc3)nc2)[C@@H](O)[C@H]1O,/,0,/,-3%,-25%,/
Cc1ccc(-c2csc3nc[nH]c(=S)c23)cc1,?,-15,?,3.3µM*,5.2µM*,?
COC(=O)c1cn(CC(=O)Nc2ccc(F)cc2)c2ccccc12,7%,-19,?,-22%,?,3%
CCOC(=O)C1=CN(CC)S(=O)(=O)NC1CC (centres undefined),-3%,46,?,8%,6%,-43%
